aDG glyco act – activators of alpha-DG glycosylation, primary screen, uHTS, Pro5-aDG cells, AlphaScreen; actives 0.22% (n = 360,000); activation, % at 10 µM; alpha-DG glycosylation AlphaScreen (IIH6); 0% Pro5, 100% B10-LARGE cell signal;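 active = activation of at least 8% versus controls, or a plate z-score of at least 8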;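 note: Pro5 are CHO cells carrying HIG-tagged alpha-DG that lacks glycosylation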
TAG inh – inhibitors of triacylglycerol accumulation, primary screen, cell-based, uHTS, fluorescence, H9c2; H9c2 cells, Nile Red lipid (TAG) fluorescence; cells loaded with 200 µM oleic acid; inhibition, % at 12.5 µM; actives 0.66% (n = 230,000); AID 651582, 2012;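 active = pattern-corrected inhibition of lipid staining of at least 50% with the nuclear-stain viability signal not falling by more than 50%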;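 note: 0% = DMSO wells and 100% = triacsin C control wells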
NadD inh – inhibitors of S. aureus NadD, primary screen, biochemical, colorimetric, uHTS | Nicotinate-nucleotide adenylyltransferase NadD (Staphylococcus aureus N315) | purified NadD enzyme, colorimetric absorbance read-out | inhibition, % at 20 µM | actives 0.78% (n = 360,000) | AID 602399, 2012; in the data active = inhibition above about 26%
MPTP block – mitochondrial permeability transition pore inhibitors, primary screen, biochemical, isolated mouse mitochondria, absorbance. Ca2+ swelling absorbance, 30 min. inhibition, % at 10 µM. actives 1.4% (n = 360,000);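 active = inhibition of 50% or more, scaled per plate between neutral and stimulator controls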;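 note: 0% = DMSO wells given calcium and 100% = 1 mM EGTA wells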
NadD conf – inhibitors of S. aureus NadD, confirmation, biochemical, colorimetric, single concentration | shares compounds with NadD inh | purified S. aureus NadD, colorimetric enzyme assay | inhibition, % at 20 µM | actives 13% (n = 2,000); in the data active = inhibition mostly above about 42%, no sharp cut-off; inactive = mostly below about 42%
An asterisk follows results filed as active. An excerpt weighted towards active compounds, which were near 2.7% of everything screened.

Screening CC(=O)Nc1ccc(CN2C(=O)C(C)(C)ON=C2c2ccc(NC(C)=O)cc2)cc1 returned aDG glyco act 0, TAG inh 0, NadD inh 4 and MPTP block -1.
CC(C)(C)S(=O)N1Cc2cc(C(=O)NCc3ccc(Oc4ccccc4)cc3)nc(-c3cccc(-c4cc5ccccc5o4)c3)c2[C@H]1CCO (some centres not stated) was read as aDG glyco act 1, NadD inh 35*, MPTP block 2 and NadD conf 23.
COc1ccccc1Nc1nc(N)nc(CCl)n1 was read as aDG glyco act 0, TAG inh 2, NadD inh 2 and MPTP block 2.
For Cc1ccc(C(=S)NCS(=O)(=O)c2ccc(C)cc2)cc1 the results were aDG glyco act 0, NadD inh 1 and MPTP block -1.
Screening CCOC(=O)CNC(=O)CN1CCC(c2nc3ccccc3[nH]2)CC1 returned aDG glyco act 0, NadD inh 2 and MPTP block -1.
`COc1cc2c(cc1OC)C(O)=CC(=O)C2=O` gave aDG glyco act 0, TAG inh 3, NadD inh 2 and MPTP block -1.
For O=C(CCCN1C(=O)/C(=C/c2ccccc2Cl)SC1=S)NNC(=O)c1cccnc1 the results were aDG glyco act 0, TAG inh 1, NadD inh 2 and MPTP block 4.
`O=C(O)Cc1sc(N/N=C\c2ccccc2)nc1-c1ccccc1` gave aDG glyco act 0, NadD inh 47*, MPTP block 6 and NadD conf 55*.
Screening O=[N+]([O-])c1cc2c(cc1/C=N/Nc1nc(Nc3ccccc3)nc(N3CCCCC3)n1)OCO2 returned aDG glyco act -1, TAG inh 43, NadD inh 39*, MPTP block 1 and NadD conf 3.
`Cc1sc2nc(SCc3ccccc3)n(Cc3ccco3)c(=O)c2c1C` gave aDG glyco act 0, NadD inh 1 and MPTP block 1.
`COCCN(C(=O)COC(=O)Cc1cccc(OC)c1)c1c(N)n(CC(C)C)c(=O)[nH]c1=O` gave aDG glyco act 0, TAG inh -10, NadD inh 1 and MPTP block 1.
Screening CNC(=O)NC(=O)C(C)OC(=O)c1c2c(nc3ccccc13)/C(=C/c1cccs1)CC2 (configuration not stated) returned aDG glyco act 0, NadD inh 33*, MPTP block -17 and NadD conf 20.
Screening Cc1nn(Cc2ccc(Cl)c(Cl)c2)c(C)c1NC(=O)c1cn(-c2ccccc2)nc1-c1ccccc1 returned aDG glyco act 0, TAG inh 23, NadD inh 33*, MPTP block 2 and NadD conf 34.
`CCCc1cc(=O)[nH]c(SCC(=O)Nc2sc3c(c2C#N)CCC(C)C3)n1` (configuration not stated) gave aDG glyco act 0, TAG inh 16, NadD inh 28*, MPTP block 30 and NadD conf 45.
For COC(=O)c1ccc(N2C(c3cc(OC)cc(OC)c3)=Cc3ccc(-c4cccnc4)cc3C2CC(=O)C2CC2)cc1 (configuration not stated) the results were aDG glyco act 1, NadD inh 32*, MPTP block 2 and NadD conf 22.
`CN(C)c1ccc(C=C2C=C(c3ccccc3)OC2=O)cc1` gave aDG glyco act 0, TAG inh -1, NadD inh 5 and MPTP block 1.
Screening Fc1cc(F)c(F)c(SCCc2ccncc2)c1F returned aDG glyco act 0, TAG inh -2, NadD inh 25*, MPTP block 0 and NadD conf 10.
Screening CN(Cc1ccco1)C(=O)CSc1nc(C2CC2)n(-c2ccccc2)n1 returned aDG glyco act 0, TAG inh -8, NadD inh 2 and MPTP block -2.
CCOC(=O)Nc1nc2ccccc2s1 was read as aDG glyco act 0, TAG inh -4, NadD inh -3 and MPTP block -1.

Bioassay records (PubChem)
